The list is not random: actives were taken first. Their share in the collection is about 2.3%.
TRPV1 ag: activates the human vanilloid receptor TRPV1; Q8NER1; activation, % at 8.33 µM; TRPV1-expressing cells, Fluo-8 calcium influx, agonist mode; 0.19% of 320,000 active; AID 540275; in the data active means activation above about 80%; inconclusive means between about 30% and that limit; further: 0% is about no effect
Target sequence (Q8NER1 whole entry, looked up): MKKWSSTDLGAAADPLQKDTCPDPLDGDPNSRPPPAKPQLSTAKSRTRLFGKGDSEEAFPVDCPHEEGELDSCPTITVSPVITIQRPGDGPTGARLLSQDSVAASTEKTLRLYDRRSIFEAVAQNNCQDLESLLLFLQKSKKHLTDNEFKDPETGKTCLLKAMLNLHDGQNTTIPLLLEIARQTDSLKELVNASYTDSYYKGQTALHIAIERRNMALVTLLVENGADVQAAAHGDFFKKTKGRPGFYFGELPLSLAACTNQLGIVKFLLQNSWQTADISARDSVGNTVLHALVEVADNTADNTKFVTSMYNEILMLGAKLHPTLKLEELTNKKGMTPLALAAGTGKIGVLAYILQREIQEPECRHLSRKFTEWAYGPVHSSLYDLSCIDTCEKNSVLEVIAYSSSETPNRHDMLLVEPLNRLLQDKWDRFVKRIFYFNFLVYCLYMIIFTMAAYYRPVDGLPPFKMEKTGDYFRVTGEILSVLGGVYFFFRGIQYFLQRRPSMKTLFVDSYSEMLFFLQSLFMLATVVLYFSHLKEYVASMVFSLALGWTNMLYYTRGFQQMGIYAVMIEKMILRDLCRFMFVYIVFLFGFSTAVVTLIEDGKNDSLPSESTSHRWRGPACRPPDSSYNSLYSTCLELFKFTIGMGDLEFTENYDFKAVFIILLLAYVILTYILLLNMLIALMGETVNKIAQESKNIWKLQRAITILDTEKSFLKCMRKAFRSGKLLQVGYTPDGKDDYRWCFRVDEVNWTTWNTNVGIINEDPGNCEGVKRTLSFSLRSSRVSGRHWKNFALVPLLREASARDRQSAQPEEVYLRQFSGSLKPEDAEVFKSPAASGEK
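Cells expressing TRPV1 were dye-loaded with Fluo-8 and read kinetically: 10 s baseline, 3 min after compound (agonist portion), then 2 min after EC20 capsaicin (allosteric enhancer portion). Calcium-bound dye fluorescence at 480/520 nm.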
ELG1 DNA repair: ELG1-dependent DNA repair inhibition; HEK293T ELG1-luciferase reporter, luminescence, 16 h; DNA damage induced by 5-fluorouridine; Potency, µM (titrated, usually from 46.1 µM), for the others: at the top dose activity change, negative = inhibition, hits mostly inhibitors; 2.3% of 330,000 active; further: potency means the concentration at half of the fitted maximal effect; on the % scale 0 is the no-effect control and ±100 the full control effect; nearly all actives have a fitted effect of over 55% in size
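5-Fluorouridine DNA damage + compound/DMSO, 2,000 cells/well, 16 h, 37 °C/5% CO2. ONE-Glo, 30 min RT, luminescence. Readout = decrease in reporter signal.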
TRPV1 PAM: enhances activation of the human vanilloid receptor TRPV1. Q8NER1. TRPV1-expressing cells, Fluo-8 calcium influx, capsaicin EC20 potentiation. potentiation, % at 8.33 µM. 0.02% of 320,000 active; in the data active means potentiation above about 80%; inconclusive means between about 30% and that limit; further: 0% is about no effect
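Fluo-8 calcium influx in TRPV1-expressing cells, kinetic read (ex 480/em 520 nm). Compound added and read 3 min for agonist activity, followed by capsaicin at EC20 final and 2 min further read for enhancement.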
FUS suppressor: FUS proteinopathy suppression in yeast. S. cerevisiae FUS-expressing, growth rescue, OD600, 24 h. Potency, µM (titrated, usually from 76.6 µM), actives largely listed as activators. 0.24% of 390,000 active;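 further: potency means the concentration at half of the fitted maximal effect; plate controls were DMSO vehicle for no effect and reference control for full effect; nearly all actives have a fitted effect of over 55% in size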
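Compound concentration series was pinned onto galactose-induced FUS-expressing yeast seeded at OD 0.005. Plates sat 24hr at 30C; absorbance at 600 nm gave growth. DMSO served as background control.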
Giardia killer: kills Giardia lamblia. Giardia lamblia trophozoite viability. activity change, % at 7.66 µM, hits read low. 0.15% of 340,000 active; in the data active means activity change below about -80%; inconclusive means between about -30% and that limit;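 further: parasites exposed to compound for two days anaerobically before the ATP read; on the % scale 0 is the no-effect control and ±100 the full control effect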
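Giardia lamblia trophozoites (100 cells/well) were incubated with compounds for 48 h at 37 deg C under anaerobic conditions. Viability was read as ATP content by one-step luminescence after 15-30 min at room temperature.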
* marks the source's active call; other numbers are inactive results; i = inactive; ? = inconclusive; . = no result given; ! = not active in a repeat. Unless noted, the call rests on the fitted dose curve; in most records, active means well fitted curve in the direction sought with a large enough effect; inconclusive means small, poorly fitted or top-dose-only effect, or another doubt; inactive means no such curve, though single readings can be large; an effect the other way counts as inactive or inconclusive.

SMILES	TRPV1 ag	ELG1 DNA repair	TRPV1 PAM	FUS suppressor	Giardia killer
C/C(Cl)=C\Cn1c(Nc2ccccc2)nc2c1c(=O)n(C)c(=O)n2C	7.2	11.2µM*	-0.9	i	1.1
O=C(CN1c2cccc3cccc(c23)S1(=O)=O)Nc1ccc(F)c(F)c1F	.	23.1µM*	.	i	12.9
CCOC(=O)N1CCN(C(=O)C2CCCN(Cc3nc(-c4ccc(Cl)cc4)oc3C)C2)CC1 (stereo not drawn)	3.7	4.61µM*	5.8	i	-17.6
Cc1ccc2oc3c(c(=O)c2c1)C(c1cccc(O)c1)N(c1ccccn1)C3=O (stereo not drawn)	-1.6	16.4µM*	?	i	-14.2
COc1ccc(OC)c(NC(=O)c2nnn(CC(=O)Nc3ccc(C(C)C)cc3)c2N)c1	.	.	.	i	.
Cc1nc(-c2cccc(NC(=O)c3cccc(S(=O)(=O)N4CCCC4)c3)c2)cs1	6.6	18.3µM*	-0.7	?	-17.0
Cc1cccc(CCNC(=O)c2ccc(CSCc3cccc(Cl)c3)o2)c1	.	.	.	i	.
O=C(N/N=C/c1ccc(O)cc1O)c1ccc(CN2C(=O)c3cccc4cccc2c34)cc1	14.2	2.91µM*	8.4	?	7.1
COc1ccc2c(c1)OC[C@H]1[C@H]2N2C(=O)CN(CCc3c[nH]c4ccccc34)C(=O)[C@@]2(C)[C@H]1c1ccccc1	2.3	5.8µM*	-1.2	22.4µM*	-6.2
O=C(CCS(=O)(=O)c1cccs1)Nc1ccc(C(=O)NCc2cccs2)cc1	0.9	16.4µM*	4.7	i	7.1
COc1ccc(NC2CCCN(C(=O)CCOc3ccccc3)C2)cc1 (stereo not drawn)	81.7*	-10.5%	-18.8	i	-0.2
Cc1csc2nc3cc(C(N)=O)ccc3c(=O)n12	4.1	?	-16.0	i	5.3
O=C(Cc1ccc(-n2c(=O)c3ccccc3n(Cc3ccccc3Cl)c2=O)cc1)NCC1CCCO1 (stereo not drawn)	14.9	9.2µM*	-10.5	i	0.5
COc1ccc(Cn2c(C(=O)O)c(CNCc3ccccc3F)c3ccc(OC)cc32)cc1	.	.	.	i	.
C[n+]1c2n(c3ccccc31)N=C(c1ccccc1)CS2	-1.0	5.8µM*!	?	i	-3.0
CCS(=O)(=O)c1ccc(O)c(NC(=O)Nc2ccccc2)c1	1.3	14.0%	-3.6	i	-9.3
C#CC(=O)N(c1cc(OC)ccc1OC)C(C(=O)NC1CCCC1)c1cccs1 (stereo not drawn)	9.6	23.1µM*	-0.4	.	2.4
CCC(C)NC(=O)Cn1c(=O)n(-c2ccc(Cl)c(Cl)c2)c(=O)c2c(C)c(C(=O)N(CC)CC)sc21 (stereo not drawn)	.	.	.	i	.
CCn1nc(C)cc1C(=O)N1CCCC(Nc2ccc(C(C)C)cc2)C1 (stereo not drawn)	81.3*	?	-7.9	.	-14.8
Cc1cccc(CN2CCN(CC(=O)Nc3c(C)cccc3C)S2(=O)=O)c1	.	.	.	i	.
O=C(Nc1ccccc1N1CCN(C(=O)c2ccc(Cl)cc2)CC1)c1cccc(F)c1	24.9	?	-9.8	i	-16.9
COc1ccc(Cn2c(=O)n(Cc3ccco3)c(=N)c3c4c(sc32)COC(C)(C)C4)cc1	?	7.31µM*	-2.0	i	13.5
N#CC1=C(N)C(C#N)(C#N)C(c2cccnc2)C2CCCC=C12 (stereo not drawn)	1.0	7.31µM*	-7.4	.	.
C=CC[C@@H](CC(=O)N[C@@H](CO)Cc1ccccc1)C(=O)N[C@H](C)COC(=O)[C@@H](CC=C)Cc1ccc(F)cc1	.	7.0%	.	i	-13.4
N#Cc1c(NCCN)nc(NCc2ccccc2)c2c1CCN(Cc1ccccc1)C2	-1.9	13µM*	-2.3	.	-0.4
SMILES	TRPV1 ag	ELG1 DNA repair	TRPV1 PAM	FUS suppressor	Giardia killer
O=C(Nc1ccccc1)c1nc[nH]c1C(=O)NCCCCNC(=O)c1[nH]cnc1C(=O)Nc1ccccc1	.	?	.	i	-2.4
CN(C)c1ccc(/C=N/NC(=O)CN(c2cccc(Cl)c2)S(C)(=O)=O)cc1Br	2.7	20.6µM*	0.0	i	34.6
CCc1ccc(CNC(=O)C2CCCN(c3nn4cc(-c5ccc(F)cc5)nc4s3)C2)cc1 (stereo not drawn)	.	.	.	i	.
CCCCN(CC)c1nc(-c2ccncc2)nc2ccccc12	1.6	23.1µM*	-9.8	i	9.2
NC(=S)N/N=C/c1ccc2cccc(OCc3ccccc3)c2n1	14.3	-12.7%	4.5	?	-20.8
O=C(Nc1cccc(F)c1)c1ccc2snnc2c1	.	.	.	i	.
COCCN(CC(=O)NC1CCCCC1)C(=O)/C=C/C(=O)c1ccc(OC)cc1O	5.1	16.1%	-1.7	i	1.4
COc1cc(-c2ccc3oc(-c4ccsc4)cc(=O)c3c2)cc(OC)c1OC	.	16.4µM*	.	i	-4.0
COc1ccc(CCN2C(=O)c3cccc4cccc(c34)C2=O)cc1OC	2.6	6.3%	-2.3	.	3.3
CC(C)(C)OC(=O)NCC12C=CC(O1)C1C(=O)N(Cc3ccccc3)C(=O)C12 (stereo not drawn)	-0.9	23.1µM*	6.4	i	0.8
CN(CC(=O)Nc1cccc(F)c1)C(=O)c1ccc(N2CCOCC2)c([N+](=O)[O-])c1	6.0	-9.3%	-6.1	i	-7.0
O=C(CSc1nc2nn(-c3ccccc3)c(=O)c-2c2n1CCCCC2)Nc1ccc(OC(F)F)cc1	.	13µM*	.	i	16.5
OCc1cnc(SCc2ccccc2F)n1Cc1ccc(F)cc1	.	.	.	i	.
COc1ccc(CN(C(=O)/C=C/C(=O)c2ccc(OC)cc2O)C(C(=O)NC2CCCCC2)c2ccncc2)cc1 (stereo not drawn)	?	16.4µM*	-2.5	.	-0.1
CC(=O)Nc1ccc(NC(=O)c2cccc(S(=O)(=O)N3CCCCCC3)c2)cc1	.	29.5%	.	.	-3.2
COc1ccc(C#Cc2ccc3c(c2)O[C@H](CN(C)S(=O)(=O)c2ccccc2F)[C@H](C)CN([C@H](C)CO)S3(=O)=O)cc1	.	.	.	28.2µM*	.
CCCOc1ccc(CC(=O)N/N=C\c2ccc(F)cc2)cc1	8.7	-1.0%	5.4	i	9.3
CN[C@H]1C[C@H]2c3[nH]c4ccc(-c5cccc(C)c5)cc4c3CCN2C[C@H]1[C@H](C)O	.	.	.	i	.
CSc1cccc(NC(=O)C2CCCN(S(=O)(=O)c3ccc(F)cc3)C2)c1 (stereo not drawn)	11.2	20.6µM*	8.1	i	-17.0
CCOC(=O)c1csc(NC(=O)c2ccccc2)n1	0.3	?	4.3	i	-2.4
COC(=O)c1ccc(-n2c(C)cc(-c3csc(NC(=O)c4ccc(S(=O)(=O)N(C)C)cc4)n3)c2C)cc1	2.8	13µM*	0.5	?	4.7
O=C(CNc1cccc(C(F)(F)F)c1)N/N=C/C1CCCCC1	97.1*	-11.5%	-30.3	i	-9.1
O=C(CSc1nnc2ccc3ccccc3n12)c1ccc(F)cc1	15.3	.	-22.6	i	.
CCn1c(=O)c([N+](=O)[O-])c(N2CCN(Cc3ccc4c(c3)OCO4)CC2)c2ccccc21	7.1	14.6µM*	-0.6	i	25.7
CCC(=O)N1CCc2cc(Br)cc(S(=O)(=O)NCCc3ccc(C)cc3)c21	.	.	.	i	.

Source: PubChem BioAssay
